Screening results (PubChem)
Most compounds without a hit are left out; they make up all but 17% or so of the library.
TDP1 cell noCPT: qHTS for Inhibitors of human tyrosyl-DNA phosphodiesterase 1 (TDP1): qHTS in cells in absence of CPT. 420,000 tested, 15% active. DT40 Tdp1-/- hTDP1 cells, no CPT, ATP luminescence, 48 h. Potency, µM (highest dose often 46.2 µM), for inactives: at the top dose activity change, negative = growth inhibition, most hits filed as inhibitors; note: % is set by controls: 0 for no effect and ±100 for the full control effect; nearly all actives have a fitted effect of over 55% in size
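No-CPT arm: Tdp1-/-;hTDP1 DT40 cells (400/well) plus compounds, incubated ≥48 hr at 37 °C. Readout CellTiter-Glo luminescence.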
HepG2 viability: HepG2 cytotoxicity, counter-screen for TGF-b inhibitors. HepG2 CAGA-GFP viability, ATP luminescence, 18 h. Potency, µM (series often up to 46.1 µM), without a hit: top-dose activity change, negative = cytotoxicity, actives largely listed as cytotoxic. AID 588856. 410,000 tested, 0.76% active
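CellTiter-Glo luminescence gave cytotoxicity after 18 hours at 37 degrees C. The cells were HepG2 CAGA-GFP in 1% FBS DMEM, stimulated with 500 pg/mL TGF-beta after compound addition. %Activity was normalised to no-cell wells (complete cell-killing) and DMSO (no toxicity), and curves were fitted and classified.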
HT1080 IDH1KD tx: HT-1080 IDH1 knockdown cell toxicity (counter line) | HT-1080 IDH1 knockdown viability, ATP luminescence, 48 h | Potency, µM (doses to about 46.1 µM), for inactives: top-dose activity, negative = toxicity, most hits filed as cytotoxic | 360,000 tested, 2% active;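 note: 0% = DMSO wells and -100% = cell-free medium wells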
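After a 2 h attachment period, IDH1KD HT-1080 cells took pin-transferred compound for 48 h at 37 °C; ATP-based luminescence after 10 min room-temperature reagent incubation reported viability.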
TGFb SMAD3 inh: TGF-b pathway inhibition; 410,000 tested, 1.2% active; Potency, µM (series often up to 46.1 µM), for inactives: at the highest dose activity, negative = inhibition, hits mostly inhibitors; HepG2 CAGA-GFP TGF-b/SMAD3 reporter, GFP fluorescence, 18 h; TGF-beta stimulated, 500 pg/mL final; note: % is set by controls: 0 for no effect and ±100 for the full control effect; nearly all actives have a fitted effect of over 65% in size
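Using HEPG2 CAGA-GFP reporter cells at 1000 cells/well, we pinned test compounds, stimulated with recombinant TGF-beta (500 pg/mL final) and measured total well GFP after 18 h.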
DT40 TDP1 CPT: growth inhibition of DT40 Tdp1-/-;hTDP1 cells with camptothecin (screen for TDP1 inhibitors); chicken DT40 Tdp1-/-;hTDP1 cells + 20 nM CPT, ATP luminescence, 48 h; AID 686979; 420,000 tested, 12% active; Potency, µM (highest dose often 46.2 µM), for the others: at the top dose activity change, negative = growth inhibition, most hits filed as inhibitors; note: % is set by controls: 0 for no effect and ±100 for the full control effect; nearly all actives have a fitted effect of over 55% in size
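Chicken DT40 Tdp1-/- cells complemented with human TDP1, 400 cells/well, exposed to compounds plus 20 nM camptothecin for at least 48 h at 37 C; viability read as ATP content by CellTiter-Glo luminescence.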
HT1080NT lethal: kills 2HG-producing HT-1080-NT fibrosarcoma cells; HT-1080-NT fibrosarcoma viability, CellTiter-Glo ATP luminescence, 48 h; Potency, µM (titrated, usually from 46.1 µM), for the others: at the top dose activity, negative = less viability, most hits filed as cytotoxic; 360,000 tested, 1.6% active;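 note: NT is the 2HG producing partner of a matched IDH1 knockdown line; 0% = DMSO-treated cells and -100% = media-only wells without cells; nearly all actives have a fitted effect of over 55% in size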
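HT-1080-NT fibrosarcoma cells (2HG-overproducing), 750 cells/well in RPMI with 5% FBS, dosed after 2 h and incubated 48 h at 37C. CellTiter-Glo luminescence normalized to DMSO and no-cell wells; concentration-response curves fitted and classed.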
An asterisk follows results filed as active; ? = inconclusive; . = no result shown; [ ] = dose if it differs, or a comment. Calls come from the whole dose curve; as a rule, active = well fitted curve in the direction sought with a large enough effect; inconclusive = small, poorly fitted or top-dose-only effect, or another doubt; inactive = no such curve, though single readings can be large; an effect the other way counts as inactive or inconclusive. Potency is the fitted concentration of half-maximal effect.

SMILES	TDP1 cell noCPT	HepG2 viability	HT1080 IDH1KD tx	TGFb SMAD3 inh	DT40 TDP1 CPT	HT1080NT lethal
O=C(c1ccc(Cl)c(S(=O)(=O)NCc2cccnc2)c1)N1CCCC1	2.9µM*	-2%	-2%	0%	?	-6%
CCc1ccc(C2=NN(c3ccc(S(N)(=O)=O)cc3)C(c3ccc(F)cc3)C2)cc1 (configuration not stated)	?	-109%	?	?	18µM*	?
CCOc1ccc(S(=O)(=O)N2CCN(c3ccccc3)CC2)c2cccnc12	-1%	-18%	-2%	?	0%	-1%
C/C(=N\NC(=O)Cc1ccc(Cl)cc1)c1ccc(F)cc1	?	0%	3%	29%	-13%	-4%
COc1ccc(C2CC(=O)c3c([nH]c(C(=O)OC4CCCCCC4)c3C)C2)cc1 (configuration not stated)	?	-4%	.	7%	?	.
COc1cccc(OC)c1C(=O)Nc1cccc(NC(=O)c2cccs2)c1	-30%	-19%	1%	-27%	-4%	1%
COc1ccc(-c2onc(C)c2-c2cscn2)c(O)c1	-1%	-11%	5%	0%	6%	9%
CN1C(C(=O)c2ccccc2)=C(NC(=O)c2ccc(F)cc2)c2ccccc2S1(=O)=O	?	-3%	.	-3%	?	.
COc1ccc(CNc2nc3ccccc3n2C)c(OC)c1	16µM*	-6%	-25%	?	?	-28%
CCc1nnc(NC(=O)c2nc(SCc3ccc(F)cc3)ncc2Cl)s1	-18%	-10%	.	-11%	-10%	.
CC(=O)CSc1ncnc2c1oc1ccccc12	-16%	-19%	-6%	3%	-5%	-6%
CSc1ncc(Cl)c(C(=O)Nc2cccc(Cl)c2)n1	?	-39%	8%	?	-17%	-4%
COc1ccc(S(=O)(=O)N(C)CC(=O)N2CCN(c3ccc(F)cc3)CC2)cc1OC	22µM*	-13%	-2%	-1%	?	2%
Oc1cccc(C=NNc2ccccn2)c1	-19%	2%	13%	?	-24%	14%
CCCNC(=O)c1ccc(N2CCC3(CC2)CC(c2cccc(Br)c2)=NO3)c(NC(=O)c2cccc(OC)c2)c1	?	-2%	-4%	-3%	?	-5%
c1ccc2cc(C3OCC4(CCCC4)CO3)ccc2c1	-32%	-13%	0%	-1%	?	-3%
Cc1ccc(-c2cnc(C(O)c3cc(C)cc(C)c3)[nH]2)cc1 (configuration not stated)	?	0%	-8%	18%	?	-5%
CN(C)c1ccc(CNC(=O)c2cccn2-c2nnc(N3CCCCC3)s2)cc1	16µM*	-5%	.	-23%	18µM*	.
CCN(CC)C(=O)C1CCCN(c2ccc([N+](=O)[O-])cc2/C=N/NC(=O)c2cccc([N+](=O)[O-])c2)C1 (configuration not stated)	?	-14%	0%	3%	21µM*	3%
CCc1cccc(C)c1NC(=O)c1ccc2c(c1)CCN2S(=O)(=O)CC	12µM*	-2%	.	2%	?	.
CC(=O)c1ccc(NC(=O)C(C)n2nc(-c3ccccc3)ccc2=O)cc1 (configuration not stated)	-6%	-19%	.	-9%	-1%	.
CCOc1ccccc1C(C(=O)NC1CCCCC1)N(C(=O)c1csnn1)C1CC1 (configuration not stated)	?	6%	5%	7%	-20%	7%
COCCN(CCOC)S(=O)(=O)c1ccc(C(=O)Nc2sc3c(c2C(=O)OC)CCN(C)C3)cc1	?	-17%	.	-1%	-13%	.
C=CCNC(=S)NNC(=O)COc1ccc(Br)cc1	-2%	-16%	16%	-28%	2%	10%
CNC(=O)COC(=O)c1cc(-c2ccccc2)nn1-c1ccccc1	-21%	-8%	2%	31%	?	3%
SMILES	TDP1 cell noCPT	HepG2 viability	HT1080 IDH1KD tx	TGFb SMAD3 inh	DT40 TDP1 CPT	HT1080NT lethal
CCOC(=O)c1nc(Nc2ccccc2OC)c2ccccc2n1	2.6µM*	-18%	.	?	12µM*	.
CN(CCOc1ccc(Br)cc1)CC(O)COc1ccc(C#N)cc1 (configuration not stated)	4.1µM*	-40%	?	?	?	21µM*
CN1C(C(=O)c2ccccc2)=C(NC(=O)c2ccccc2Br)c2ccccc2S1(=O)=O	6.5µM*	-20%	.	-12%	12µM*	.
CN(C)S(=O)(=O)c1cccc(NC(=S)NC(=O)C2CCCCC2)c1	18µM*	1%	-13%	?	?	-7%
CCOC1=C2[C@H](c3ccc(CC)cc3)N(S(=O)(=O)c3ccc(C)cc3)C[C@H]2C(C#N)(C#N)C(C#N)(C#N)C1	3.3µM*	-66%	-10%	?	3.7µM*	-4%
Cc1cc(-c2c(C)[nH]n(-c3ccc(Cl)cc3)c2=O)n[nH]1	13µM*	-43%	?	-25%	7.3µM*	?
CCOC(=O)N1CCN(C(=O)COC(=O)C2CCN(S(=O)(=O)c3ccc(C)c(C)c3)CC2)CC1	9%	0%	2%	0%	5%	10%
COc1ccc(-c2nc3sc(CCNC(=O)c4ccc(C(C)(C)C)cc4)c(C)n3n2)cc1	8.2µM*	-21%	.	?	?	.
CNS(=O)(=O)c1cnccc1N1CCN(c2cccc(C(F)(F)F)c2)CC1	?	-26%	-1%	?	?	0%
COc1ccc(S(=O)(=O)N2CCN(C(=O)c3ccc4ccccc4n3)CC2)cc1	-6%	0%	-1%	-3%	?	2%
Cc1ccc(NC(=O)CC2Nc3ccccc3NC2=O)cc1C (configuration not stated)	-8%	-11%	.	-17%	-23%	.
COc1ccccc1N(C)S(=O)(=O)c1ccc(C(=O)N2CCC2)cc1	?	-1%	4%	-7%	?	-13%
COc1ccc(CNC(=O)COc2ccc(S(=O)(=O)N3CCOCC3)cc2)cc1	?	2%	-8%	14%	?	-3%
CCC(=O)N1CCC1(C)C(=O)Nc1ccc2c(c1)OCO2 (configuration not stated)	-3%	-16%	5%	14µM*	2%	-1%
CC1CC=CC2C1C(=O)N(Cc1ccccc1)C2c1ccc(C(F)(F)F)cc1 (configuration not stated)	.	-8%	.	?	.	.
Cc1ccc(NC(=O)c2cc(S(=O)(=O)N3CCCCC3)ccc2N2CCOCC2)cc1F	-27%	-3%	-2%	0%	-2%	-7%
